In the library only some 1.5% were active in any assay of this set; here they are far more common.
Tb PFK inh: qHTS Assay to Find Inhibitors of T. brucei phosphofructokinase; ATP-dependent 6-phosphofructokinase (Trypanosoma brucei brucei), O15648; T. brucei PFK, ADP-Glo luminescence; Potency, µM (top dose mostly 57.5 µM), without a hit: top-dose activity, negative = inhibition, usual class: inhibitors; actives 0.17% (n = 330,000);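 also: potency is read from the fitted curve at half-maximal effect; 0% = uninhibited 1x PFK enzyme wells and -100% = no-enzyme wells; nearly all actives have a fitted effect of over 60% in size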
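Luminescent ADP detection (ADP-Glo, two-step: ATP depletion then ADP-to-ATP conversion for luciferase) reported PFK activity after 45 min room-temperature reaction of 1.25 nM enzyme with 0.5 mM F6P and 0.1 mM ATP at pH 8.0.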
FEN1 inh: qHTS Assay for the Inhibitors of Human Flap endonuclease 1 (FEN1); Potency, µM (top dose mostly 114 µM), inactives show at the highest dose activity change, negative = inhibition, hits mostly inhibitors; actives 0.35% (n = 390,000); Recombinant FEN1 flap cleavage, fluorescence, 15 min; also: potency is read from the fitted curve at half-maximal effect; % is scaled to controls: 0 for no effect and ±100 for the full control effect; nearly all actives have a fitted effect of over 65% in size
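Enzyme 10 nM, 15 min RT preincubation with compound; start with substrate 50 nM final; reads at 0 and 15 min; qHTS titration, four-parameter Hill fit.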
PI5P4Ka inh: qHTS for Inhibitors of phosphatidylinositol 5-phosphate 4-kinase (PI5P4K); Phosphatidylinositol 5-phosphate 4-kinase type-2 alpha (Homo sapiens), P48426; max response, %; PI5P4Kalpha enzyme, ADP-Glo luminescence, 60 min; stronger effect = lower value; actives 1.2% (n = 330,000); active = max response of -50% or lower; inconclusive = between -30% and -50%; inactive = -30% or higher; also: value at the top dose of about 77 µM; % is scaled to controls: 0 for no effect and ±100 for the full control effect
Target sequence (P48426 whole entry, looked up): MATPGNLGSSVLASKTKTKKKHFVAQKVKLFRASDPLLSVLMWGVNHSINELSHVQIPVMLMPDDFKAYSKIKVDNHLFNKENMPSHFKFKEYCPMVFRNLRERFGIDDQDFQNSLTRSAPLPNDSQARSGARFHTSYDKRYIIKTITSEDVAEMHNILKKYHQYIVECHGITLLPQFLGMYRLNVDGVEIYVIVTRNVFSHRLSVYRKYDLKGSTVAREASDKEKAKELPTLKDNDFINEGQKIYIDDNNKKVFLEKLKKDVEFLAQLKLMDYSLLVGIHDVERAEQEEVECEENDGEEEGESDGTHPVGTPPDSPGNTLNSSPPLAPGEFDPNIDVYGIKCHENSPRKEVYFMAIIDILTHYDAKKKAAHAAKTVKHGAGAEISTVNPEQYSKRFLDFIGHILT
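ADP-Glo luminescence end-point after a 60 min room-temperature kinase reaction. PI5P4Kalpha and substrate in HEPES pH 7.4 buffer with EGTA, 0.1% CHAPS and 5% DMSO; ATP at 5 microM final.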
WRN helicase inh-1: qHTS for Inhibitors of WRN Helicase. Bifunctional 3'-5' exonuclease/ATP-dependent helicase WRN (Homo sapiens), Q14191. WRN helicase unwinding, fluorescent forked duplex, kinetic. Potency, µM (top dose mostly 114 µM), without a hit: at the highest dose activity change, negative = inhibition, hits mostly inhibitors. actives 0.46% (n = 360,000). AID 651768, 2012; also: potency is read from the fitted curve at half-maximal effect; % is scaled to controls: 0 for no effect and ±100 for the full control effect; nearly all actives have a fitted effect of over 55% in size
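WRN at 20 nM final was preincubated with compound for 15 min at room temperature; reaction started with 100 nM forked duplex oligonucleotide carrying fluorophore and quencher plus 2 mM ATP (final). Unwinding followed kinetically by red fluorescence (ex 525/em 598 nm).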
Tb PGK inh: qHTS Assay to Find Inhibitors of Phosphoglycerate Kinase. Phosphoglycerate kinase, glycosomal (Trypanosoma brucei brucei), P07378. PGK/GAPDH coupled, Kinase-Glo luminescence, 60 min. Potency, µM (top dose mostly 57.5 µM), inactives show top-dose activity change, negative = inhibition, most hits filed as inhibitors. actives 0.043% (n = 380,000). AID 602233, 2012; also: potency is read from the fitted curve at half-maximal effect; % is scaled to controls: 0 for no effect and ±100 for the full control effect; nearly all actives have a fitted effect of over 60% in size
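Recombinant glycosomal PGK reaction used 1,3-bisphosphoglycerate generated in-well by GAPDH (100nM final) in 100mM TEA pH 7.6, 5mM MgCl2, 0.01% Tween-20. After 60 minutes at room temperature, ATP was read by Kinase-Glo Plus luminescence end-point.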
TDP1 inh: qHTS Assay for Inhibitors of Tyrosyl-DNA Phosphodiesterase (TDP1); Tyrosyl-DNA phosphodiesterase 1 (Homo sapiens), Q9NUW8; recombinant TDP1, AlphaScreen DNA substrate cleavage; Potency, µM (top dose mostly 130 µM), for the others: at the top dose activity change, negative = inhibition, most hits filed as inhibitors; actives 0.28% (n = 350,000); also: potency is read from the fitted curve at half-maximal effect; % is scaled to controls: 0 for no effect and ±100 for the full control effect; nearly all actives have a fitted effect of over 40% in size
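Enzyme-compound mixtures sat 15 min at room temperature, followed by a 5 min reaction with 15 nM final substrate and 10 min with AlphaScreen beads. Recombinant human Tdp1 was used at 1 nM final.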
WRN helicase inh-2: qHTS for Inhibitors of WRN Helicase: Confirmatory Assay for Cherry-picked Compounds; Potency, µM (doses to about 57.1 µM), for inactives: at the highest dose activity, negative = inhibition, most hits filed as inhibitors; actives 63% (n = 610); WRN helicase DNA unwinding, fluorescence kinetic; shares compounds with WRN helicase inh-1; also: potency is read from the fitted curve at half-maximal effect; nearly all actives have a fitted effect of over 65% in size
TO displacement: qHTS for Inhibitors of WRN Helicase: Thiazole Orange DNA Binding Counterscreen; shares compounds with WRN helicase inh-1; thiazole orange DNA binding displacement, fluorescence; Potency, µM (titrated, usually from 57.1 µM), inactives show at the top dose activity change, negative = inhibition, most hits filed as inhibitors; actives 10% (n = 610); AID 720499, 2013;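 also: drop in dye fluorescence marks compound binding to DNA; potency is read from the fitted curve at half-maximal effect; % is scaled to controls: 0 for no effect and ±100 for the full control effect; nearly all actives have a fitted effect of over 60% in size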
BLM helicase inh: qHTS for Inhibitors of WRN Helicase: BLM Helicase Counterscreen for WRN Inhibitors; AID 720503, 2013; shares compounds with WRN helicase inh-1; Recombinant BLM helicase DNA unwinding, red fluorescence; Potency, µM (series often up to 57.1 µM), inactives show at the highest dose activity change, negative = inhibition, usual class: inhibitors; actives 60% (n = 610); also: potency is read from the fitted curve at half-maximal effect; nearly all actives have a fitted effect of over 60% in size
The depositor's hits bear a star; i = inactive; ? = inconclusive; nt = no result shown; [ ] = dose if it differs, or a comment. Unless noted, calls follow the shape of the dose curve; as a rule, active = well fitted curve in the direction sought with a large enough effect; inconclusive = small, poorly fitted or top-dose-only effect, or another doubt; inactive = no such curve, though single readings can be large; an effect the other way counts as inactive or inconclusive.

SMILES	Tb PFK inh	FEN1 inh	PI5P4Ka inh	WRN helicase inh-1	Tb PGK inh	TDP1 inh	WRN helicase inh-2	TO displacement	BLM helicase inh
CCOc1cc(/C=C2\C(=O)ON=C2C)ccc1OCc1ccccc1	-1%	-2%	-16	?	-6%	3%	?	0%	-12%
Oc1ccc(/C=N/Nc2ncnc3c2ncn3Cc2ccccc2)cc1O	-23%	2%	?	?	-1%	11%	7.6µM*	19µM*	2.4µM*
CC(=O)c1c(C)oc(C)c1CSCc1ccc(C(=O)O)o1	-7%	-17%	nt	?	?	?	9.6µM*	-4%	19µM*
Cc1ccc(-c2nn3cnnc3s2)cc1NC(=O)c1ccc(-c2cccc(Cl)c2)o1	nt	nt	nt	nt	nt	nt	?	163%	?
CN(C)CCCNc1nc2cc(-c3ccc4c(ccn4C)c3)sc2c(=O)n1C	nt	nt	-13	?	nt	nt	24µM*	24µM*	-14%
O=C(O)C1Cc2ccccc2CN1C(=O)COc1ccc(Cl)cc1Cl (centres undefined)	-4%	-1%	3	-7%[11.6 µM]	10%	-3%	nt	nt	nt
COc1cc(/C=C2/C(=O)NN(c3cccc(C)c3)C2=O)ccc1OC(=O)c1ccco1	-18%	-7%	-19	45µM*	-7%	-4%	?	-14%	?
CC1=Nn2c(nnc2-c2n[nH]c3c2CCC3)SC1	-2%	-1%	2	-12%	0%	2%	nt	nt	nt
COc1ccc2[nH]c(=O)c(-c3noc(-c4ccccc4)n3)cc2c1	3%	?	-1	?	-13%	-5%	22µM*	45%	6.1µM*
O=S(=O)(c1ccc(Br)cc1Cl)N1CCN(CCO)CC1	-1%	-3%	0	7%	i	5%	nt	nt	nt
O=c1c(C(c2ccc(O)cc2)c2c(O)nc3n(c2=O)CCS3)c(O)nc2n1CCS2	?	-2%	-59*	15µM*	-3%	?	?	-8%	?
O=C(Cn1c2ccccc2c(=O)c2ccccc21)N/N=C/c1cc([N+](=O)[O-])ccc1N1CCCCCC1	0%	-20%	1	11µM*	-2%	-11%	6.1µM*	19%	1.1µM*
Cc1ccc(NC(=O)c2ccc([N+](=O)[O-])o2)cc1C	2%	7%	0	-6%	-1%	7%	nt	nt	nt
CN(C)CCNc1nccc(N2CCN(C)CC2)n1	nt	-11%	nt	nt	nt	nt	nt	nt	nt
CCn1c(CCNC(=O)c2cccs2)nnc1SCC(=O)c1ccc(OC)cc1	nt	7%	nt	-2%	17%	nt	nt	nt	nt
Cc1ccc(C(c2c(O)nc3n(c2=O)CCS3)c2c(O)nc3n(c2=O)CCS3)cc1	11%	-4%	-27	?	-1%	-14%	nt	nt	nt
Cc1cc(NS(=O)(=O)c2ccc(NC(=O)/C=C/c3ccc(Br)cc3)cc2)no1	-1%	-2%	-2	?	i	6%	-27%	-14%	?

Bioassay records from PubChem BioAssay.
